# Results reported in PubChem BioAssay AID686978 (National Center for Advancing Translational Sciences (NCATS), 2013).
# Screen size: about 420,000 compounds; about 64,000 (15%) were called active. Another 27% or so got no clear call; they are omitted. Calls come from the whole dose curve; as a rule, active = well fitted inhibition curve with a large enough effect; inconclusive = small, poorly fitted or top-dose-only effect; inactive = flat fitted curve, though single readings scatter. A selection follows. Entries that show only a call come without a potency.
# Assay: qHTS for Inhibitors of human tyrosyl-DNA phosphodiesterase 1 (TDP1): qHTS in cells in absence of CPT; note: nearly all actives have a fitted effect of over 55% in size
# Details: DT40 Tdp1-/- hTDP1 cells, no CPT, ATP luminescence, 48 h; activity change, negative = growth inhibition: at 46.2 µM (top of the series)
# Summary of the method: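 Readout: luminescence from CellTiter-Glo after 30 min in the dark at RT. Cells: DT40 Tdp1-/- with stable hTDP1, 400/well. Exposure: compounds alone, ≥48 hr, 37 °C.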
# Potency is the fitted concentration of half-maximal effect.
row,SMILES,Potency
1,Cc1nc(SCC(=O)N2CCN(c3ccccc3)CC2)[nH]c(=O)c1C,inactive
2,COc1cc(/C=C/C(=O)OCC(=O)NC(=O)NCc2ccccc2)ccc1OCC#N,inactive
3,Cc1nc(CNS(=O)(=O)c2cc([N+](=O)[O-])ccc2C)cs1,inactive
4,CC1(c2cccc([N+](=O)[O-])c2)CC(C)(C)N(C(=O)c2ccccc2)c2ccccc21 (stereo not given),18.4 µM (active)
5,CC(=O)c1c(C)oc2ccc(NS(=O)(=O)c3ccc(C(=O)O)cc3)cc12,inactive
6,N#Cc1ccc[n+](CC(=O)c2ccc(O)c(O)c2)c1,inactive
7,COc1ccc(C2=NS(=O)(=O)N(C)C(C(=O)NC(C)c3ccccc3)=C2)cc1 (stereo not given),inactive
8,CCOC(=O)C1(Cc2cccc(OC)c2)CCCN(C(=O)CCSC)C1 (stereo not given),inactive
9,Cc1nc2ccc(C(=O)N3CCSCC3)cc2s1,inactive
10,Cc1nc(Cl)cc(N/N=C/c2ccccc2)n1,inactive
11,Cc1nc(C(F)(F)F)ccc1C(=O)N1CCC1(C)C(=O)NS(=O)(=O)c1ccccc1 (stereo not given),inactive
12,Oc1ccc2ccccc2c1C=Nc1ccccc1,inactive
13,CN1CCN(C(=O)N2c3ccccc3CCc3ccccc32)CC1,inactive
14,COc1cc(/C=N\NC(=O)c2nonc2N)c(OC)cc1Br,29.1 µM (active)
15,CCCSC(=S)NC1CCS(=O)(=O)C1 (stereo not given),20.6 µM (active)
16,Cc1c(NC(=O)c2cccnc2)c(=O)n(-c2ccccc2)n1C,inactive
17,CCc1c(C)n([O-])c2c([n+]1=O)CCCCC2,inactive
18,CCCC1C(=O)N2C(N(C)C)=Nc3ccc(C)cc3N2C1=O (stereo not given),inactive
19,CC(C)=CCC/C(C)=C/C(=O)O,inactive
20,CCC(CC)C(=O)N1CCN(c2cccc(C)c2C)CC1,11.6 µM (active)
21,Cc1cc2oc(=O)cc(-c3ccccc3)c2c(C)c1-c1ccc(OC(F)(F)F)cc1,20.6 µM (active)
22,Cc1cc2cc(CNC(=O)c3cccs3)ccc2[nH]1,inactive

row,SMILES,Potency
1,O=C(CC1SC(N2CCOCC2)=NC1=O)Nc1ccccc1F (stereo not given),inactive
2,CCOc1cc(/C=N/NC(=O)c2ccc(CSc3nncn3C)cc2)ccc1OCC(=O)N1CCOCC1,inactive
3,O=C1N=C2SCCN2/C1=C\c1c(Cl)cccc1Cl,inactive
4,COc1ccccc1CNC(=O)C1CCN(c2nc3ccccc3o2)CC1,inactive
5,O=C1NC[C@H](CCCCN2C[C@H](Cc3ccccc3)N(Cc3ccccc3)C(=O)C2=O)N(CCc2ccc(O)cc2)C1=O,inactive
6,Cc1cc(=O)n(C)c(=O)n1CCCNc1ccccc1,inactive
7,O=C(N[C@@H]1C/C=C\C[C@@H](CC(=O)N(CCO)Cc2ccccc2)C(=O)N[C@H](Cc2ccccc2)COC1=O)OCC1c2ccccc2-c2ccccc21,4.61 µM (active)
8,Cc1[nH][nH]c(=O)c1N=Nc1ccccc1,inactive
9,CC(OC(=O)CCc1nc(=O)c2ccccc2n1C)C(=O)NCc1ccc2c(c1)OCO2 (stereo not given),inactive
10,COc1ccc(N(CC(=O)Nc2cccc3ccccc23)S(C)(=O)=O)c(OC)c1,inactive
11,Nc1ncnc2c1ncn2[C@@H]1O[C@H](CNS(=O)(=O)c2ccc(-c3ccno3)s2)[C@@H](O)[C@H]1O,inactive
12,COc1ccccc1NC(=O)C(C)OC(=O)CC1CCCC1 (stereo not given),inactive
13,CC(C)(C)c1nnc(N/N=C/c2ccc(O)cc2)n(N)c1=O,inactive
14,O=C(Nc1cccc(S(=O)(=O)Nc2ccc(Cl)cc2)c1)c1ccc2c(c1)OCCO2,10.3 µM (active)
15,Cc1nnc(SCC(=O)Nn2cnnc2)s1,inactive
16,O=C(CCS(=O)(=O)c1ccccc1Cl)Nc1ccc(S(=O)(=O)Nc2ncccn2)cc1,inactive
17,CCOC(=O)N1CCN(C(=O)c2ccc3c(c2)N(Cc2ccc(C)cc2)CCS3)CC1,23.1 µM (active)
18,Nc1ccn(C2CC(O)C(CO)O2)c(=O)n1 (stereo not given),inactive
19,O=C(NCC(c1ccco1)N1CCc2ccccc21)c1cccc(F)c1 (stereo not given),11.6 µM (active)
20,Cc1cc(S(=O)(=O)NC2CCCC2)ccc1-n1cnnn1,inactive
21,COc1ccc(NC(C)=O)cc1NC(=O)CN1CCN(c2ccc(F)cc2)CC1,inactive
22,Cc1cccc(N(C)C(=O)CS(=O)(=O)c2cccc3nsnc23)c1,inactive

row,SMILES,Potency
1,CCOc1ccc(S(=O)(=O)N2CCN=C2Cc2ccccc2)cc1C,inactive
2,NC(=O)COC(=O)c1ccc2c(c1)C(=O)N(Cc1ccco1)C2=O,inactive
3,CC(=NNC(N)=O)C1CC2CCC1CC2 (stereo not given),inactive
4,COC(=O)C1=C(C(=O)OC)[C@@H]2N(C)c3ccccc3[C@@]23C[C@@H](C(=O)OC)N(C(C)=O)C3=N1,inactive
5,N#Cc1cc([N+](=O)[O-])ccc1NCC1CCCO1 (stereo not given),inactive
6,COc1ccccc1CCCNC(=O)C1CCC(=O)N(CCN2CCOCC2)C1 (stereo not given),inactive
7,CCOC(=O)[C@H]1[C@H]2COc3ccccc3[C@@H]2N2C(=O)CN(Cc3ccccc3)C(=O)[C@@]12C,inactive
8,Cc1c(C)n(Cc2ccc(Cl)cc2)c2ccc(C(=O)NCCCN3CCOCC3)cc12,18.4 µM (active)
9,CC(C)Cc1ccc(-c2cc3nc(NCc4cccc(Cl)c4)ccn3n2)cc1,18.4 µM (active)
10,CC(=O)c1ccc(NC(=O)c2sc3nc4n(c(=O)c3c2C)CCCCC4)cc1,13 µM (active)
11,Cc1ccc(-n2c(Cc3cccs3)nnc2SCC(=O)OC(C)C)cc1,inactive
12,COc1cc(OC)c(C2=NOC(C(=O)Nc3c(C)n(C)n(-c4ccccc4)c3=O)C2)cc1Cl (stereo not given),inactive
13,O=C(CNC(=O)N1CC(=O)Nc2ccccc21)Nc1ccc(Br)cc1F,inactive
14,NC(N)=Nc1nc(-c2ccccc2)c2cc(Cl)ccc2n1,16.4 µM (active)
15,COc1ccc(NC(=O)CNC(=O)Cn2ccc3ccccc3c2=O)c(OC)c1,inactive
16,C=CCSc1nc2c(c(=O)[nH]1)C(C(C)C)C(C#N)=C(N)O2 (stereo not given),inactive
17,O=C1CN(C(=O)COC(=O)/C=C/c2ccc(F)cc2)c2ccccc2N1,inactive
18,O=C(NCc1ccc(Cl)cc1)c1ccc2c(c1)nnn2C1CCCC1,inactive
19,CCC(=O)N1CCN=C1SCc1ccc(F)cc1,inactive
20,COc1ccc2c(c1)C(c1cccs1)=NNC(c1cccnc1)=N2,inactive
21,COc1ccc2ccn(C)c2c1,inactive
